The full list was thinned out, with hits kept by preference.
HT1080NT lethal = qHTS for induction of synthetic lethality in tumor cells producing 2HG: qHTS for the HT-1080-NT fibrosarcoma cell line; Potency, µM (doses to about 46.1 µM), inactives show top-dose activity, negative = less viability, most hits filed as cytotoxic; HT-1080-NT fibrosarcoma viability, CellTiter-Glo ATP luminescence, 48 h; actives 1.6% (n = 360,000); AID 686970, 2013;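 also: NT is the 2HG producing partner of a matched IDH1 knockdown line; potency is read from the fitted curve at half-maximal effect; 0% = DMSO-treated cells and -100% = media-only wells without cells; nearly all actives have a fitted effect of over 55% in size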
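Toxicity toward the 2HG-producing NT line was scored as %Activity, normalised to DMSO and no-cell wells, from CellTiter-Glo luminescence after 48 hours' treatment.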
HT1080 IDH1KD tx = qHTS for induction of synthetic lethality in tumor cells producing 2HG: qHTS for the HT-1080-IDH1KD cell line; HT-1080 IDH1 knockdown viability, ATP luminescence, 48 h; Potency, µM (highest dose often 46.1 µM), inactives show at the highest dose activity, negative = toxicity, most hits filed as cytotoxic; actives 2% (n = 360,000);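 also: potency is read from the fitted curve at half-maximal effect; 0% = DMSO wells and -100% = cell-free medium wells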
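% activity derives from luminescence (CellTiter-Glo), normalised to DMSO and no-cell wells. HT-1080-IDH1KD cells, 750/well, had 48 h compound exposure at 37 °C.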
TDP1 cell CPT = qHTS for Inhibitors of human tyrosyl-DNA phosphodiesterase 1 (TDP1): qHTS in cells in presence of CPT. chicken DT40 Tdp1-/-;hTDP1 cells + 20 nM CPT, ATP luminescence, 48 h. Potency, µM (doses to about 46.2 µM), for the others: at the highest dose activity change, negative = growth inhibition, usual class: inhibitors. actives 12% (n = 420,000). AID 686979, 2013; also: potency is read from the fitted curve at half-maximal effect; nearly all actives have a fitted effect of over 55% in size
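Chicken DT40 Tdp1-/- cells complemented with human TDP1, 400 cells/well, exposed to compounds plus 20 nM camptothecin for at least 48 h at 37 C; viability read as ATP content by CellTiter-Glo luminescence.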
IL1B secr inh = qHTS for Inhibitors of Inflammasome Signaling: IL-1-beta AlphaLISA Primary Screen. THP-1 LPS/ATP IL-1B secretion, AlphaLISA, 16 h; active compounds read low. activity change, % at 57.5 µM. actives 4.7% (n = 360,000). AID 743279, 2014; in the data active = activity change below about -50%; inconclusive = mostly about -30% to -49%
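THP-1 cells pretreated 1 hr with compounds (up to 57.5 uM final), then stimulated with LPS (250 ng/mL final) plus ATP (1.25 mM final); secreted IL-1B measured by AlphaLISA after 16 hr, decreased signal indicating inhibition.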
DT40 TDP1 no CPT = qHTS for Inhibitors of human tyrosyl-DNA phosphodiesterase 1 (TDP1): qHTS in cells in absence of CPT; actives 15% (n = 420,000); AID 686978, 2013; DT40 Tdp1-/- hTDP1 cells, no CPT, ATP luminescence, 48 h; Potency, µM (highest dose often 46.2 µM), for the others: top-dose activity change, negative = growth inhibition, actives largely listed as inhibitors; also: potency is read from the fitted curve at half-maximal effect; nearly all actives have a fitted effect of over 55% in size
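A cellular qHTS used chicken DT40 cells lacking endogenous Tdp1 but carrying stably transfected human TDP1. Compounds were applied without camptothecin, and cell growth kinetics were judged by ATP-dependent luminescence after ≥48 hr.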
ALOX12 inh = Primary qHTS assay for inhibitors of human arachidonate 12S-lipoxygenase (ALOX12): Round 2. Polyunsaturated fatty acid lipoxygenase ALOX12 (Homo sapiens), P18054. purified 12hLO, xylenol orange hydroperoxide absorbance. Potency, µM (titrated, usually from 108 µM), inactives show at the highest dose activity change, negative = inhibition, most hits filed as inhibitors. actives 1.1% (n = 580,000); also: potency is read from the fitted curve at half-maximal effect
Target sequence (P18054 whole entry, looked up): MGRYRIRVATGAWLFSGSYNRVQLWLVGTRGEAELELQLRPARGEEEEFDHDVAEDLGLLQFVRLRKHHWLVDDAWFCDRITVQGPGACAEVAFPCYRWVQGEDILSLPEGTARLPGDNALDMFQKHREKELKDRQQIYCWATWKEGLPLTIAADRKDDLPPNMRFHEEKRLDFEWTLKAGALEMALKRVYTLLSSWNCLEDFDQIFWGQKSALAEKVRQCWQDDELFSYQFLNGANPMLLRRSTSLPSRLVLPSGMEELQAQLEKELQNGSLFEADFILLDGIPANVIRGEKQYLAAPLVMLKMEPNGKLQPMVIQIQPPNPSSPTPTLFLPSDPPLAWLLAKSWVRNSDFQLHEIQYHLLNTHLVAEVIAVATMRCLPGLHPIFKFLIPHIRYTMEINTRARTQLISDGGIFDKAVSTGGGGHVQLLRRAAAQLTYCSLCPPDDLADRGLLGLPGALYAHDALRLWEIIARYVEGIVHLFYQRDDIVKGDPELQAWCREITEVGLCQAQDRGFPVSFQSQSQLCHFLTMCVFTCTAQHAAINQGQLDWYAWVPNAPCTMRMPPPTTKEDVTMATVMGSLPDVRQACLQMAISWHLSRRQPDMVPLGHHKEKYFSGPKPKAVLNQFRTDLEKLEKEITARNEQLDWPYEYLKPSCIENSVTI
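Purified human 12hLO at 150 nM in 25 mM Hepes, 0.01% Triton X-100, pH 7.0, preincubated 15 min at room temperature with compound. Reaction started with 40 uM arachidonic acid, 30 min at room temperature. Hydroperoxide measured by Fe-xylenol orange, 573/405 nm absorbance ratio.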
* marks the source's active call; other numbers are inactive results; i = inactive; ? = inconclusive; . = no result shown; [ ] = remark or other dose. Unless noted, calls follow the shape of the dose curve; as a rule, active = well fitted curve in the direction sought with a large enough effect; inconclusive = small, poorly fitted or top-dose-only effect, or another doubt; inactive = no such curve, though single readings can be large; an effect the other way counts as inactive or inconclusive. Unless noted, % is scaled to controls: 0 for no effect and ±100 for the full control effect.

SMILES	HT1080NT lethal	HT1080 IDH1KD tx	TDP1 cell CPT	IL1B secr inh	DT40 TDP1 no CPT	ALOX12 inh
COc1cccc(CNS(=O)(=O)c2ccc3c(c2)CCN3C(=O)C2CC2)c1	0%	-15%	?	11	?	-23%
Cc1ccc(C)c(CN2C(=O)c3ccccc3Sc3ccc(C(=O)NCc4cccs4)cc32)c1	.	.	-30%	.	?	-34%
O=C(COc1ccccc1Cl)NCC1(N2CCOCC2)CCCCC1	.	.	21µM*	.	15µM*	?
Clc1ccccc1CSc1nnc2c3ccccc3n(CCc3ccccc3)c2n1	.	.	.	.	.	-3%
COc1ccccc1CN1CCC(CNC(=O)c2cnn(-c3ccc(Cl)cc3)c2C2CCN(C(=O)OC(C)(C)C)CC2)CC1	.	.	3.7µM*	.	5.2µM*	-6%
Cc1ccc(S(=O)(=O)NC(=O)NC2=NC(C)(C)N(c3ccc(Cl)c(Cl)c3)C(N)=N2)cc1	3.3µM*	1.6µM*	0.92µM*	16	1µM*	?
O=S(=O)(c1ccc(N=C2NN=C(c3cc(F)ccc3F)CS2)cc1)N1CCOCC1	?	16µM*	8.2µM*	-76*	6.5µM*	?
C=C1[C@@H](O)[C@H](Cc2ccccc2)N(Cc2ccccc2Br)S1(=O)=O	?	23µM*	21µM*	-102*	18µM*	-50%
O=C(NCCc1cccs1)C1CC(c2c(Cl)cccc2Cl)=NO1 (stereo not drawn)	16%	-4%	4.1µM*	0	7.3µM*	-12%
COC(=O)C1=C(C)N(CCc2ccccc2)C(=O)/C1=C\c1ccco1	7%	-2%	?	17	?	-30%
CCOc1ccc2nc(/N=C/c3c(C)[nH]n(-c4ccc(C)cc4)c3=O)sc2c1	?	?	16µM*	-6	?	-13%
COc1cc(-c2noc(C)c2/C=C/c2cccc([N+](=O)[O-])c2)cc(OC)c1OC	2.3µM*	3.7µM*	1.3µM*	57	1.6µM*	?
COc1ccc(/C=C/C(=O)OCC(=O)NCCc2ccccc2)c(OC)c1	5%	11%	?	5	21µM*	-3%
O=C(Nc1cccc(Oc2ccccc2)c1)c1ccc(-n2cncn2)c2ccoc12	-8%	?	18µM*	34	?	-10%
CCN(C(=O)CCc1nc(-c2ccc(C)cc2)no1)c1cc(C)ccc1C	.	.	18µM*	.	23µM*	-25%
Cc1ccc(C(C)C)c(OCc2n[nH]c(=S)o2)c1	-6%	1%	-13%	33	-24%	?
COc1cccc(C2CC(=O)N(c3sc4c(c3C#N)CCCC4)C3=C2C(=O)CCC3)c1OC (stereo not drawn)	.	.	.	.	.	4%
O=S(=O)(c1ccccc1)N1CCCC(c2nc(CCOc3ccc(F)cc3)no2)C1 (stereo not drawn)	.	.	.	.	.	47%
Cc1ccc2c(CN3CCN(CCc4ccncc4)CC3)cc(=O)oc2c1	.	.	.	.	.	-4%
O=[N+]([O-])c1ccc(/C=N/Nc2ncccc2[N+](=O)[O-])s1	-5%	11%	1.5µM*	-3	1.3µM*	158%
CNC[C@@H]1OCc2ccccc2-c2c(n(C)c3ccccc23)C(=O)N([C@H](C)CO)C[C@@H]1C	-21%	2%	?	-18	18µM*	?
Cc1ccc(F)cc1CNC(=O)c1cc(COc2ccc3ncccc3c2)on1	-16%	-16%	4.1µM*	-29	10µM*	14%
COc1ccc(C(=O)Nc2ccc(S(=O)(=O)N(C)c3ccccc3)cc2)cc1	-17%	?	-25%	-65*	16µM*	226%
COc1ccc2c(CN3CCCC(C(F)(F)F)C3)cc(=O)oc2c1 (stereo not drawn)	.	.	.	.	.	-8%
OC(c1ccc(Cl)c(Cl)c1)c1ncc(-c2ccc(Cl)cc2)[nH]1 (stereo not drawn)	?	?	?	?	?	-15%
SMILES	HT1080NT lethal	HT1080 IDH1KD tx	TDP1 cell CPT	IL1B secr inh	DT40 TDP1 no CPT	ALOX12 inh
COc1cccc(CN2CCC3(CCCO3)CCC2=O)c1 (stereo not drawn)	.	.	.	.	.	42%
COc1ccc2ccccc2c1C(=O)/C=C\c1ccoc1	-24%	-17%	?	-56*	?	?
CCOC(=O)C1CCC(CNC(=O)N2CCCC2c2ccc(OC)cc2)CC1 (stereo not drawn)	.	.	.	.	.	1%
Cc1cnc(C)c(-c2cccc3c2OC(CNC(=O)/C=C/c2ccc(F)c(F)c2)C3)n1 (stereo not drawn)	.	.	?	.	?	24%
O=C(CNC(=O)c1cc(Cl)cc([N+](=O)[O-])c1)OCC(=O)N1CCCCC1	-1%	-8%	-18%	-74*	0%	2%
CCc1ccc2oc(=O)cc(CN3CCN(CC(=O)N4CCCCC4CC)CC3)c2c1 (stereo not drawn)	.	.	.	.	.	3%
O=C(NC1CCCC1)N1CCC2(CC1)CC(N(Cc1ccc(F)cc1)C1CC1)CCO2 (stereo not drawn)	.	.	.	.	.	17%
COc1ccc(N2CCN(C(=O)CS(=O)Cc3nc(-c4ccc(OC)c(OC)c4)oc3C)CC2)cc1 (stereo not drawn)	2%	7%	?	-20	?	-2%
Cc1ccc(N=C2C(=S)N(c3ccc(C)cc3)C(=N)N2/N=C/c2ccc(Cl)cc2)cc1	0%	9%	26µM*	?	26µM*	-21%
Cc1c(-c2ccc(Br)cc2)c(=O)oc2ccc(OC(=O)N3CCOCC3)cc12	.	.	?	.	?	2%
CSc1nc(N2CCOCC2)c2c3c(sc2n1)CCCC3	-11%	-8%[9.24 µM]	?	-4	13µM*	86%
O=C(CSc1nc(-c2ccccc2)cc(=O)[nH]1)Nc1ccc(Cl)c(C(F)(F)F)c1	.	.	.	.	.	0%
O=C(Cn1nc2c(cc1=O)CCCCC2)Nc1cccc(C(F)(F)F)c1	.	.	.	.	.	17%
Cc1ccc(NC2(c3nnnn3-c3ccccc3C)CCCCC2)cc1	.	.	.	.	.	-21%
CN1CCN(c2cc(-c3ccccc3)nc3cc(-c4ccc(F)cc4)nn23)CC1	-8%	-1%	4.1µM*	-96*	5.8µM*	?
CCc1ccc(CN(C)C(=O)c2cc(S(=O)(=O)N3CCN(CC)CC3)ccc2Cl)cc1	-8%	-10%	?	-67*	18µM*	-20%
CC(=O)c1ccc(N2CCN(c3ccc(C(F)(F)F)cn3)CC2)cc1	-2%	-1%	-19%	-4	?	-2%
CCCN1C(=O)NC(c2ccc(Br)s2)C(C(=O)OC)=C1C (stereo not drawn)	.	.	.	.	.	-18%
CN(C(=O)CSc1ncnc2ccccc12)C1CCCCC1	12%	13%	-5%	-89*	-15%	26%
CCOC(=O)c1cnc2ccc(OCC)cc2c1N1CCN(c2cccc(Cl)c2)CC1	.	.	16µM*	.	8.2µM*	?

Assay outcomes deposited in PubChem BioAssay by National Center for Advancing Translational Sciences (NCATS).
